This is part of a sample that, as a whole, favours compounds with a hit. Of some 83,000 tested, about 20% had one in any assay.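 Values shown are percent growth following 48 h exposure of cells in 96-well plates to a single concentration of compound; below 10 was considered active.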 Values without a mark were called inactive. Calls of active or inactive are those of the source.
How the values were obtained:
Assay in all cases: NCI-60 one-dose screen, 48 h (100 = growth as untreated, 0 = no growth, -100 = all killed)
Details in all cases: 10 µM unless noted
[1] = test system: NCI-H23 lung
[2] = test system: NCI-H226 lung
[3] = test system: NCI-H322M lung
[4] = test system: HOP-62 NSCLC
[5] = test system: NCI-H460 lung
[6] = test system: HOP-92 NSCLC
[7] = test system: NCI-H522 lung
[8] = test system: A549/ATCC NSCLC
[9] = test system: 786-0 renal
[10] = test system: COLO 205 colon
[11] = test system: DU-145 prostate
[12] = test system: K-562 leukemia
[13] = test system: MALME-3M melanoma
[14] = test system: MDA-MB-231 breast
[15] = test system: RXF 393 renal
[16] = test system: SF-268 CNS
[17] = test system: SF-295 CNS
[18] = test system: SF-539 CNS
[19] = test system: UACC-257 melanoma
[20] = test system: M14 melanoma

Row | SMILES | growth [1] | growth [2] | growth [3] | growth [4] | growth [5] | growth [6] | growth [7] | growth [8] | growth [9] | growth [10] | growth [11] | growth [12] | growth [13] | growth [14] | growth [15] | growth [16] | growth [17] | growth [18] | growth [19] | growth [20]
1 | N=c1c2c(=N)n3c(nc2nc2n1-c1ccccc1Sc1ccccc1-2)sc1cc(Cl)ccc13 | 7.38% (active) | 32.9% | 47.1% | 76.8% | 13.8% | -14.1% (active) | 4.09% (active) | 14% | 30% | 44.8% | 32.4% | 34.9% | 12.7% | 32.1% | 26.5% | 38.3% | 12.8% | 55.4% | -5.42% (active) | 28.8%
2 | CN1CCN(CCCOc2ccc3ncnc(Nc4ccc(Oc5cccc(F)c5)c(Cl)c4)c3c2)CC1 | 50.8% | 88.4% | 22.1% | 48.7% | -62.8% (active) | 31.4% | 22% | 21.1% | -3.9% (active) | -37% (active) | 15.2% | -30% (active) | -72.4% (active) | -65.4% (active) | -55.7% (active) | 40.5% | -35% (active) | -75.1% (active) | -59.6% (active) | -75.7% (active)
3 | Cc1cc2nc(-c3c(-c4ccc(F)cc4)nc4sccn34)[nH]c2cc1C | 94% | 97.5% | 99.7% | 108% | 106% | 86.1% | 85% | 95.6% | 86.3% | 105% | 94.3% | 94.1% | 106% | 102% | 93.2% | 90.8% | 92.5% | 98.2% | 109% | 99.5%
4 | CN(C)Cc1ccc(C(=O)Nc2ccc3ncnc(Nc4ccc(Oc5cccc(F)c5)c(Cl)c4)c3c2)cc1 | 49.5% | 80.2% | 4.65% (active) | 45.1% | -74.3% (active) | 36.2% | -29.6% (active) | 8.26% (active) | -84.9% (active) | -53.3% (active) | 7.69% (active) | -39.3% (active) | -80.6% (active) | -73.9% (active) | -80.4% (active) | -31% (active) | -41.7% (active) | -90.1% (active) | -58.3% (active) | -69.3% (active)
5 | O=C1/C(=C/c2cccc([N+](=O)[O-])c2)COc2ccc(O)cc21 | 89.3% | 111% | 89.8% | 88.2% | 92.4% | 110% | 8.12% (active) | 89.2% | 14.7% | 64.6% | 81.8% | 13.4% | 76.6% | 47.9% | 107% | 85.9% | 95.5% | 70.6% | 97% | 55%
6 | CCN1C(=O)N(CC)C2C1NN=c1s/c(=C3\C(=O)N(CCc4ccccc4)c4ccccc43)c(=O)n12 (stereo not given) | 22.7% | 24.8% | 36.1% | 24.4% | 1.95% (active) | 38.1% | -5.28% (active) | 16.1% | 22.1% | 7.44% (active) | 5.49% (active) | 7.99% (active) | 33.3% | 2.5% (active) | -5.91% (active) | 47% | 9.5% (active) | -37.4% (active) | 53.2% | 13.6%
7 | O=C(CCCCl)NNc1nccc(Nc2ccc(S(=O)(=O)Nc3ccncc3)cc2)n1 | 99.3% | 104% | 102% | 94.6% | 109% | 98.5% | 99.7% | 96.6% | 95.2% | 111% | 103% | 111% | 108% | 116% | 117% | 95.9% | 96.7% | 102% | 96.3% | 97.7%
8 | COc1ccc2c(c1)c(-c1nonc1-c1c[nH]c3ccc(Br)cc13)cn2C | 55.6% | 84.6% | 55.8% | 29.6% | 23.7% | 75.6% | 11.3% | 28.1% | 58.6% | 23.9% | 61.2% | 11.5% | 46.3% | 43.4% | 67% | 48.3% | 40.2% | 56.6% | 64.7% | 20.8%
9 | COc1ccc(/C(C)=C(\c2ccc(Cl)cc2)c2ccc(OCCN3CCCC3)cc2)cc1 | 58.8% | 85% | 49.6% | 59.2% | 2.86% (active) | 56.4% | 69.9% | 25.5% | -31.6% (active) | -29.9% (active) | 62.6% | -1.6% (active) | 4.84% (active) | 25.5% | 32.6% | 51.8% | -7.32% (active) | 45.9% | -26.8% (active) | -13.7% (active)
10 | FC(F)(F)c1[nH]ncc1-c1nc2c(N3CCCCC3)cc3[nH]ncc3c2c2c1CCCC2 | -9.72% (active) | 2.93% (active) | -2.53% (active) | -8.3% (active) | 3.42% (active) | -10.2% (active) | -28.4% (active) | 5.13% (active) | -1.84% (active) | -33.7% (active) | 10.2% | 14.1% | 0.904% (active) | 3.41% (active) | -92% (active) | -11.7% (active) | 7.04% (active) | -72.2% (active) | 0.68% (active) | 2% (active)
11 | Cc1cc(F)ccc1S(=O)(=O)Nc1cc(-c2c(O)ccc3ccccc23)c(O)c2ccccc12 | 16.7% | 47.3% | 79% | 80.1% | 16.3% | 19.1% | -36.2% (active) | 20.4% | 76.2% | 14.3% | 41.7% | 14.8% | 15.3% | 22.7% | 27.1% | 34.9% | 41.8% | 6.5% (active) | 30.2% | 18.2%
12 | CCC(C)Nc1ccc(NC(C)CC)cc1 (stereo not given) | 74.5% | 91.3% | 86.4% | 84.8% | 101% | 90.5% | 54.9% | 94.7% | 74% | 9.48% (active) | 109% | 54.2% | 73.4% | 82% | 81.8% | 96.6% | 111% | 90.7% | 21.1% | 98.9%
13 | Cn1cc(/C=C2/C(=O)Nc3ccccc32)c2ccccc21 | 73.4% | 70.6% | 91.5% | 76.8% | 92.4% | 87.4% | 77.8% | 86.2% | 98.4% | 91.7% | 99.1% | 96.7% | 94.5% | 109% | 96.7% | 84.5% | 108% | 80% | 95.9% | 92.3%
14 | COC(=O)/C(CCC=C(C)C)=C1\[C@@H](OC(C)=O)C[C@@]2(C)[C@H]1CC(=O)[C@H]1[C@@]3(C)CCC(N4CCCC4)[C@@H](C)[C@@H]3CC[C@@]12C (stereo not given in full) | 91.5% | 113% | 99.6% | 102% | 101% | 77.2% | 102% | 104% | 93.1% | 106% | 101% | 12.5% | 100% | 130% | 98.3% | 97.6% | 98.3% | 102% | 110% | 93.1%
15 | Oc1c(Cl)cc(Cl)c2ccc(Cn3cc(-c4cccc(C(F)(F)F)c4)nn3)nc12 | 90% | 90.1% | 102% | 97.5% | 101% | 55.8% | -3.26% (active) | 97.9% | 95.6% | 92.9% | 63% | 5.87% (active) | 75.8% | 101% | 33.7% | 88.9% | 99% | 75.2% | 69.1% | 62.4%
16 | CN1CCN(Cc2ccc(NC(=O)c3cncc(C#Cc4cnn5ccccc45)c3)cc2C(F)(F)F)CC1 | -43.9% (active) | -11.6% (active) | -2.81% (active) | -15.4% (active) | -22.5% (active) | -7.15% (active) | -14.7% (active) | 4.64% (active) | 4.29% (active) | -33.6% (active) | 4.16% (active) | 1.13% (active) | -61.3% (active) | -7.64% (active) | -44.8% (active) | -32.8% (active) | 20.7% | -58.4% (active) | 11% | -39.6% (active)

Reference: PubChem BioAssay (NCI)
